Data as given in PubChem BioAssay AID2279 (Southern Research Specialized Biocontainment Screening …, 2010).
Entries with a potency or affinity are not part of this list. The source made the active and inactive calls. How the calls were made is not given here.

Experiment: CCR5-tropic HIV-1 fusion blockers – cell-based, CCR5-tropic Env, dose response (AID 2279)
Settings: CCR5-tropic HIV-1 Env, reporter read-out; series mostly up to 50 µM; inhibition: at the top concentration

inhibition, inactive:
Cc1ccc(/C=C2\SC(=S)N(CCCC(=O)Nc3ccccc3C(=O)O)C2=O)cc1 29.7%
COc1ccc(-c2nn(-c3ccccc3)cc2/C=C\C(=O)Nc2ccc(C(=O)O)cc2)cc1 31.8%
O=C(CCN1C(=O)/C(=C\c2ccccc2F)SC1=S)Nc1ccc(C(=O)O)c(O)c1 9.96%
COc1cc(NS(=O)(=O)c2ccc(NC(=S)NC(=O)c3sc4ccccc4c3Cl)cc2)nc(OC)n1 17.8%
CC(C)(C)c1ccc(S(=O)(=O)/N=C2\C=C(NS(=O)(=O)c3ccccc3)C(=O)c3ccccc32)cc1 13.5%
O=C(O)c1ccc(/C=N/NC(=O)c2ccc(CN3c4cccc5cccc(c45)S3(=O)=O)cc2)cc1 -6.34%
CC(C)(C)OC(=O)N1CCC(c2cc(=O)n3[nH]cc(C(=O)Nc4ccc(F)c(Cl)c4)c3n2)CC1 5.55%
COc1cc(C(c2c(C(=O)O)[nH]c3ccccc23)c2c(C(=O)O)[nH]c3ccccc23)ccc1OCc1ccccc1 -18.4%
CC(C)S(=O)(=O)C1=NSC2=NC(=O)/C(=C\c3ccc(OC(=O)c4ccco4)cc3)C(=N)N21 8.59%
O=C(O)c1[nH]c2ccccc2c1C(c1c(F)cccc1Cl)c1c(C(=O)O)[nH]c2ccccc12 7.54%
O=C1NN(c2ccc(Cl)c(Cl)c2)C(=O)/C1=C/c1ccc(-c2ccccc2C(=O)O)o1 -10.8%
CCC(C)(C)C1CCc2c(sc(NC(=O)c3ccccc3C(=O)O)c2C#N)C1 (stereo not given) -10.8% [at 25 µM]
CCc1nnc(NS(=O)(=O)c2ccc(NC(=O)/C=C/c3ccccc3Cl)cc2)s1 -11.5%
Cc1ccc(S(=O)(=O)Oc2ccc(/C=C3/C(=N)N4C(=NC3=O)SN=C4S(C)(=O)=O)cc2)cc1 4.93%
CC(/C=C1\SC(=S)N(c2ccc(C(=O)O)cc2)C1=O)=C\c1ccccc1 -3.04%
N#Cc1c(-c2cccs2)nc(SCc2ccc(Cl)cc2)[nH]c1=O 17.8%
Cc1ccc(-c2cc(C(=O)Nc3ccc(S(=O)(=O)Nc4onc(C)c4C)cc3)c3ccccc3n2)cc1 -9.23%
CCCCCC#CCC#CCC#CCC#CCCCC(=O)O 23.7%
CC(c1ccccc1)N1C(=O)c2ccc(C(=O)Nc3ccccc3C(=O)O)cc2C1=O (stereo not given) 3.54%
O=C(O)c1ccc(NS(=O)(=O)c2ccc3c(c2)C2C=CCC2C(c2ccccc2F)N3)cc1 (stereo not given) 1.73%
